Measured values reported in PubChem BioAssay AID602350 (Broad Institute, 2012).
Results with a measured potency or affinity are listed apart. Active and inactive are the calls of the source.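 Rule for the calls: active = absorbance falls by 30% or more versus neutral controls, with a potency fitted within twice the top valid dose; inconclusive = no clear call, values can overlap the other calls; inactive = change opposite to expected direction, plus the rest.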

The molecules below were run against Protein disulfide-isomerase (Homo sapiens) (UniProt P07237) (assay: PDI inhibitors, insulin aggregation turbidity, dose response, biochemical, absorbance, cherry-picked samples (AID 602350;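 note: 0% = neutral controls and -100% = rutin hydrate positive control wells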)). Conditions: recombinant PDI insulin aggregation, absorbance 650 nm, 90 min; series mostly up to 19.5 µM; activity change, negative = inhibition: at the top concentration.
Sequence of Protein disulfide-isomerase (Homo sapiens) (P07237 whole entry, looked up): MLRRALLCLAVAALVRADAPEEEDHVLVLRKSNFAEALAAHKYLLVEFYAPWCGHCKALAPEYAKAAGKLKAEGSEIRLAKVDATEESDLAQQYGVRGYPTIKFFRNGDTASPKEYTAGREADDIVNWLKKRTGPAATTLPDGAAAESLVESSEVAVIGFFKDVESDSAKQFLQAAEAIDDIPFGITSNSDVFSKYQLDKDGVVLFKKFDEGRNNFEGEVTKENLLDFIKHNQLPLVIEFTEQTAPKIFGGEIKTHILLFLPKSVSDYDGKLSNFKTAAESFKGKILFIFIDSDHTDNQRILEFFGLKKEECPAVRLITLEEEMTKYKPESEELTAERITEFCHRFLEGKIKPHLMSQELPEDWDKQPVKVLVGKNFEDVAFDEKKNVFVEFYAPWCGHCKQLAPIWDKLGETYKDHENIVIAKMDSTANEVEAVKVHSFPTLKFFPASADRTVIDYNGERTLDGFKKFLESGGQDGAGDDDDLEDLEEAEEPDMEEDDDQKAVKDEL

Activity change, negative = inhibition, inactive:
CCOc1ccc(/C=N/OC(C)C(=O)NCc2ccc3c(c2)OCO3)cc1 (stereo not given) -4.34%
CCCc1cc(=O)[nH]c(SCCOc2ccc(OCC)cc2)n1 7.02%
O=C(c1ccc(S(=O)(=O)N2CCCCC2)cc1)N1CCN(Cc2ccc3c(c2)OCO3)CC1 33%
COc1ccc(C[C@@H]2OC3(C=CC(=O)C=C3)O[C@H]2Cc2ccc(OC)cc2)cc1 -2.56% [at 2.1 µM]
O=C(c1cc([N+](=O)[O-])ccc1N1CCOCC1)N1CCN(c2ccc([N+](=O)[O-])cc2)CC1 8.47%
COc1ccc(OC)c2[nH]c(=O)c(CCNC(=O)C(=O)c3c(C)[nH]c4ccccc34)cc12 3.8%
CCOC(=O)c1c(CN(C)C)n(-c2ccccc2)c2cc(Br)c(O)cc12 -18.2%
Cc1nnc(N/N=C/c2ccc(-c3ccccc3F)o2)n1N 0.128%
Cc1cc2c3c(c1)C1(C(=O)N3C(C)(C)CC2C)C(C#N)=C(N)Oc2n[nH]c(C)c21 (stereo not given) -14.8%
CC(=O)Oc1ccc(C2OC(=O)c3ccccc3N2C(C)=O)cc1 (stereo not given) 29% [at 6.8 µM]
CCOC(=O)C1(CCOc2ccccc2)CCN(Cc2cccc(F)c2)CC1 -1.84%
CN(C)c1ccc(/C=C/C(=O)c2ccc(O)cc2)cc1[N+](=O)[O-] -7.14%
O=C(CCN1C(=O)C2C3C=CC(C4CC34)C2C1=O)Oc1ccccc1 (stereo not given) 5.35%
O=C(/C=C/c1c(F)cccc1Cl)c1ccc(O)cc1 -15.5%
Cc1noc(C)c1S(=O)(=O)Nc1ccc2c(c1)CC(=O)N([C@@H](C)CO)C[C@H](C)[C@@H](CN(C)S(=O)(=O)c1ccc(F)cc1)O2 -0.398% [at 6.8 µM]
